# Results from PubChem BioAssay (Tox21).
# Inconclusive results are not listed. A number with no mark means an inactive call. The source made the active and inactive calls. Calls come from the whole dose curve; as a rule, active = well fitted cell-killing curve with a large enough effect in the repeat runs; inconclusive = weak or mixed curves, or effect the other way; inactive = no such curve, though single readings can be large or run the other way.
# Assay: qHTS assay to identify small molecule antagonists of the sonic hedgehog signaling (Shh) pathway - cell viability counter screen (AID 1259367); note: nearly all actives have a fitted effect of over 55% in size
# Settings: NIH/3T3 Gli1-Luc viability, CellTiter-Fluor, 24 h; series mostly up to 92.4 µM; viability change, negative = cytotoxic: at the top concentration
# Excerpt: National Center for Advancing Translational Sciences [NCATS]
# NIH Chemical Genomics Center [NCGC]
# U.S. Environmental Protection Agency [EPA]
# National Institutes of Environmental Health Sciences [NIEHS]
# National Toxicology Program [NTP]
# U.S. Food and Drug Administration [FDA]
# The sonic hedgehog (Shh) pathway is essential for normal embryonic development. Dysregulation of the Shh pathway can cause severe developmental defects in organs. Therefore chemicals that interfere with the pathway are potential developmental toxicants. A cell line designated 3T3Gli1-Luc (DMB/OARSA/CFSAN/FDA, Laurel, MD), a NIH/3T3 derived clone containing stably integrated Gli1-Luc reporter is used to detect chemical interference of the Shh pathway, by changes in the expression of the firefly Luc gene under the control of the Gli1 transcriptional response element. This cell line was used to screen Tox21 libraries for identifying and prioritizing the potential developmental toxicants that interfere Shh pathway. Conditioned medium-stimulated mode was used to screen for chemicals inhibiting Shh signaling. The cytotoxicity of the compounds was tested in parallel by measuring the cell viability using CellTiter-Fluor assay system (Promega, Madison, WI) in the same wells.
# Tox21 Assay Protocol Summary:
# 3T3 Gli1-Luc cells were dispensed at 2,000 per well in 5uL of culture medium into white solid bottom 1536-well plates (Greiner Bio-One, Monroe, NC) using a Multidrop Combi (Thermo Scientific, Waltham, MA) dispenser. The assay plates were incubated at 37 C and 5% CO2 for 4hr, and then 23nL of compounds dissolved in DMSO and positive control were transferred using a Pintool station (Wako, San Diego, CA). The compound transfer was followed by the addition of 1ul conditioned medium or assay buffer using two separate tips of Flying Reagent Dispenser (FRD, Aurora Discovery, San Diego, CA). The assay plates were incubated at 37C and 5% CO2 for 24hr. For viability read, after 23hr of compound treatment, 1uL of CellTiter-Fluor reagent (Promega Corporation, Madison, WI) was added to each well of the assay plates using Flying Reagent Dispenser (FRD, Aurora Discovery, San Diego, CA) and incubated the assay plates at 37C for 1hr. The fluorescence signal was quantified using a ViewLux plate reader (Perkin Elmer, Shelton, CT).
# % is set by controls: 0 for no effect and ±100 for the full control effect; potency is the fitted concentration of half-maximal effect.
SMILES,"viability change, negative = cytotoxic",Potency
COc1cc(NS(=O)(=O)c2ccc(N)cc2)nc(OC)n1,5.83% [at 42.5 µM],
Cc1ccc(S(=O)(=O)O)c(C)c1,8.29%,
O=C(CCNNC(=O)c1ccncc1)NCc1ccccc1,-2.68% [at 42.5 µM],
CC1(CO)CN(c2ccccc2)NC1=O (stereo not given),0.348%,
Cc1ccccc1OCC(O)CO (stereo not given),9.99% [at 42.5 µM],
Cc1cccc(C)c1NC(=O)c1ccccc1C(=O)O,1.28% [at 42.5 µM],
CC(C)(C)c1cc(CCC(=O)NN)cc(C(C)(C)C)c1O,-5.46%,
N#Cc1ccc(C(=O)O)cc1,-0.782%,
CCC(CC)CO,2.16%,
CC(S)C(=O)NCC(=O)O (stereo not given),2% [at 42.5 µM],
CCOC(=O)c1ccc(OC(=O)CCCCCN=C(N)N)cc1,-4.45% [at 42.5 µM],
FC(F)(F)c1ccccc1-n1ccnc1,-1.07% [at 42.5 µM],
C=CC(OCC)OCC,-2.46%,
CCOC(=O)/C=C/c1ccccc1,-3.12%,
C=C(C)C(=O)OCCOP(=O)(O)OCCOC(=O)C(=C)C,1.59%,
CC(C)(C)c1n[nH]c(=S)n(N)c1=O,0.227%,
O=C(O)c1cc(Cl)cc([N+](=O)[O-])c1Cl,-2.72%,
CCOc1cc(NC(C)=O)ccc1C(=O)OC,0.882% [at 42.5 µM],
COc1cc2c(cc1OC)C(=O)CC2,0.34% [at 42.5 µM],
COc1cc(N)ccc1C,3.41%,

SMILES,"viability change, negative = cytotoxic",Potency
CCCCOC(=O)c1ccccc1,1.37%,
OCCC(F)(F)C(F)(F)C(F)(F)C(F)(F)C(F)(F)C(F)(F)C(F)(F)C(F)(F)F,6.49%,
C=Cc1ccccn1,9.37%,
Cc1ccc2ccc(Cl)cc2n1,-2.16% [at 42.5 µM],
CNS(=O)(=O)CCc1ccc2[nH]cc(C3CCN(C)CC3)c2c1,-3.61% [at 42.5 µM],
COC(=O)CCc1ccc(OCC(O)CNC(C)C)cc1 (stereo not given),-9.22% [at 42.5 µM],
Nc1ccc([N+](=O)[O-])c(N)c1,,33.5 µM (active)
CC(=O)OC(C)OC(=O)C(C)c1ccc(-c2ccccc2)c(F)c1 (stereo not given),0.0651% [at 42.5 µM],
Nc1cccc(O)c1,-1.86%,
C[C@H](CCC(=O)O)[C@H]1CC[C@H]2[C@@H]3C(=O)C[C@@H]4CC(=O)CC[C@]4(C)[C@H]3CC(=O)[C@]12C,4.57% [at 42.5 µM],
CCCCOCCOC(=O)COc1nc(Cl)c(Cl)cc1Cl,6.51%,
CCCCCCCC/C=C\CCCCCCCC(=O)OCCCC,1.8% [at 19 µM],
CCOC(=O)c1ncn2c1CN(C)C(=O)c1cc(F)ccc1-2,-0.937% [at 42.5 µM],
COc1cc2c(cc1OC)[C@@H]1CC(=O)[C@@H](CC(C)C)CN1CC2,0.0187% [at 42.5 µM],
CCCCNc1ccc(C(=O)OCCN(C)C)cc1,-5.54% [at 42.5 µM],
COC(=O)[C@@H]1[C@H]2C[C@H]3c4[nH]c5ccccc5c4CCN3C[C@@H]2CC[C@@H]1O,-2.08% [at 42.5 µM],
O=C(OCC(O)CO)c1ccccc1Nc1ccnc2c(C(F)(F)F)cccc12 (stereo not given),-8.24% [at 42.5 µM],
COc1ccc(OC)c(Cl)c1,-3.32%,
C=C(C)C(=O)OCC(C)(C)COC(=O)C(=C)C,-3.24%,
O=C(O)C(=O)Cc1ccccc1,-2.77%,
